# PubChem BioAssay
# Active and inactive are the calls of the source. Unless noted, how the calls were made is not given here.
# Experiments:
# [1] = system: Hepatitis C virus NS3 helicase; experiment: blockers of NS3h binding to ssDNA – biochemical, fluorescence polarization, LOPAC1280 library, primary screen (AID 687035; in the data active means inhibition above about 37%); conditions: Purified HCV NS3 helicase, Cy5-dT15 ssDNA binding fluorescence polarization; stronger effect = higher value; concentration not given here
# [2] = compounds altering Cy5-DNA-NS3h complex signal – biochemical, LOPAC1280, artefact control for HCV NS3 helicase inhibitor project (AID 687037); conditions: Cy5-DNA-NS3h complex fluorescence interference counterscreen
# [3] = blockers of cellular phospholipid synthesis – cell-based, LOPAC library, screen 4, primary screen (AID 1347384); conditions: animal cells, phospholipid biosynthesis inhibition screen; at 10 µM
# [4] = growth inhibition, single agent or in combination, cell-based, chromothripsis tumors, cisplatin or BGB combos (AID 1671449; in the data active means inhibition above about 80%;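 further: cells exposed for 96 hours; 0% = vehicle DMSO and 100% = killing by high DMSO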); conditions: LFS_MB_P medulloblastoma cells
# [5] = growth inhibition, single agent and combos, cell-based, chromothripsis tumors, cisplatin or BGB combos (AID 1671450; in the data active means inhibition above about 80%;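 further: cells exposed to compound for four days; 0% = vehicle DMSO and 100% = cell killing by high DMSO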); conditions: HDN33 neuroblastoma cells, stronger effect = higher value
# [6] = growth inhibition, single agents and combos, ICB984, cell-based, cisplatin or BGB combos, synergistic combos for chromothripsis tumors (AID 1671451); conditions: ICB984 medulloblastoma cells, drug combinations, stronger effect = higher value;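 further: cells exposed for 96 hours before readout; 0% = vehicle DMSO and 100% = killing by high DMSO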
# [7] = growth inhibition, single agents and combos, LFS_MB_1R, cell-based, cisplatin or BGB combos, synergistic combos for chromothripsis tumors (AID 1671452; in the data active means inhibition above about 80%;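 further: cells exposed for 96 hours before readout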); conditions: LFS_MB_1R medulloblastoma cells, stronger effect = higher value
# [8] = growth inhibition, single agents and combos, HTB85, cell-based, BGB or cisplatin IC20 combos, synergistic combos for chromothripsis tumors (AID 1671453; in the data active means inhibition above about 80%;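 further: cells exposed for 96 hours before readout; 0% = vehicle DMSO and 100% = high DMSO killing control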); conditions: HTB85 osteosarcoma cells, drug combinations, stronger effect = higher value
# [9] = growth inhibition, single agents and combos, CRL2098, cell-based, BGB or cisplatin IC20 combos, synergistic combos for chromothripsis tumors (AID 1671454; in the data active means inhibition above about 80%;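 further: cells exposed for 96 h before readout; 0% = vehicle DMSO and 100% = killing by high DMSO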); conditions: CRL2098 osteosarcoma cells, drug combinations, stronger effect = higher value
# [10] = growth inhibition, single agents and combos, HD-MB03, cell-based, BGB or cisplatin IC20 combos, synergistic combos for chromothripsis tumors (AID 1671455; in the data active means inhibition above about 83%;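 further: 0% = vehicle DMSO and 100% = high DMSO as cytotoxic control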); conditions: HD-MB03 medulloblastoma cells, stronger effect = higher value
# [11] = growth inhibition, MDA-MB-436, cell-based, BGB or cisplatin combos, synergistic combos for chromothripsis tumors (AID 1671458); conditions: MDA-MB-436 breast carcinoma growth inhibition, drug combinations, stronger effect = higher value;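 further: cells exposed for 96 hours; 0% = vehicle DMSO and 100% = killing by high DMSO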
# [12] = BT084 cell growth, single and combined drugs, ICGC_MB145, cisplatin and BGB IC40 combos (AID 1671461; in the data active means inhibition above about 80%;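 further: cells exposed to drugs for 96 hours; 0% = vehicle DMSO and 100% = high DMSO full killing control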); conditions: BT084 medulloblastoma cells, drug combinations, stronger effect = higher value
# [13] = RCMB18 cell growth, single agent and combined, cisplatin and BGB IC40 combos (AID 1671462; in the data active means inhibition above about 80%;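 further: cells exposed to compound for four days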); conditions: RCMB18 medulloblastoma cells, stronger effect = higher value
# [14] = CRL1545 cell growth, single agent and combined, cisplatin and BGB IC20 combos (AID 1671464; in the data active means inhibition above about 80%;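 further: cells exposed to compound for 96 hours before readout; 0% = vehicle DMSO and 100% = high DMSO killing control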); conditions: CRL1545 osteosarcoma cells, stronger effect = higher value
# [15] = measured here: combination with BGB IC40, at 0.05 µM
# [16] = measured here: with BGB IC20 combination, at 0.5 µM
# [17] = measured here: with cisplatin IC20 combination, at 0.5 µM
# [18] = measured here: combination with cisplatin, at 0.5 µM
smiles,measurement,setting,value
Oc1ccc2ccccc2c1SSc1c(O)ccc2ccccc12,inhibition,[1],3% (inactive)
same,fluorescence ratio (interference),[2],1 (inactive)
same,outcome,[3],inactive
CCc1c2c(nc3ccc(O)cc13)-c1cc3c(c(=O)n1C2)COC(=O)[C@]3(O)CC,inhibition,"[4]; at 0.5 µM, stronger effect = higher value",-26% (inactive)
same,inhibition,"[4]; measured here: combination with BGB IC20, at 0.005 µM",-6.89%
same,inhibition,"[4]; measured here: combination with BGB IC40, at 0.005 µM",-27.9%
same,inhibition,[4]; [15],-20.9%
same,inhibition,"[4]; measured here: combination with cisplatin, at 0.5 µM, stronger effect = higher value",-58.2%
same,inhibition,"[4]; measured here: combination with cisplatin, at 5 µM, stronger effect = higher value",87.9%
same,inhibition,"[5]; BGB combo, at 5 µM",98.3%
same,inhibition,[5]; at 0.5 µM,84.1% (active)
same,inhibition,"[5]; cisplatin combo, at 5 µM",98.4%
same,inhibition,[5]; [16],83%
same,inhibition,[5]; [17],82.2%
same,inhibition,"[5]; single agent, at 5 µM",96.3%
same,inhibition,"[6]; BGB IC20 combo, at 0.005 µM",45.8%
same,inhibition,"[6]; BGB IC40 combo, at 0.005 µM",68.8%
same,inhibition,"[6]; BGB IC40 combo, at 0.05 µM",95.3%
same,inhibition,[6]; at 0.5 µM,-17.9% (inactive)
same,inhibition,"[6]; cisplatin combo, at 0.05 µM",95.2%
same,inhibition,"[6]; cisplatin combo, at 0.5 µM",-11.4%
same,inhibition,"[6]; cisplatin combo, at 5 µM",-28.7%
same,inhibition,"[6]; measured here: 5 uM single agent, at 5 µM",-16.8%
same,inhibition,[7]; at 0.5 µM,74.1% (inactive)
same,inhibition,[7]; [15],-7.58%
same,inhibition,[7]; [18],77.6%
same,inhibition,"[7]; measured here: combination with cisplatin, at 5 µM",86.6%
same,inhibition,[8]; at 0.5 µM,98.3% (active)
same,inhibition,"[8]; measured here: with BGB IC20, at 0.5 µM",96.1%
same,inhibition,"[8]; measured here: with BGB IC20, at 5 µM",98.1%
same,inhibition,"[8]; measured here: with cisplatin IC20, at 0.5 µM",99.1%
same,inhibition,"[8]; measured here: with cisplatin IC20, at 5 µM",99.5%
same,inhibition,"[8]; single agent, at 5 µM",99.6%
same,inhibition,[9]; at 0.5 µM,57.3% (inactive)
same,inhibition,"[9]; measured here: combination with BGB at IC20, at 0.5 µM",88.7%
same,inhibition,"[9]; measured here: combination with cisplatin at IC20, at 0.5 µM",37.4%
same,inhibition,[10]; at 0.5 µM,99.5% (active)
same,inhibition,"[10]; measured here: combo with BGB at IC20, at 0.5 µM",99.5%
same,inhibition,"[10]; measured here: combo with cisplatin at IC20, at 0.5 µM",99.6%
same,inhibition,[11]; at 0.5 µM,72.1% (inactive)
same,inhibition,"[11]; measured here: BGB combination, at 0.5 µM",67%
same,inhibition,"[11]; measured here: BGB combination, at 5 µM",73.3%
same,inhibition,"[11]; measured here: cisplatin combination, at 0.5 µM",71.2%
same,inhibition,"[11]; measured here: cisplatin combination, at 5 µM",84.4%
same,inhibition,[12]; at 0.5 µM,5.49% (inactive)
same,inhibition,"[12]; cisplatin combination, at 0.5 µM",45.3%
same,inhibition,"[12]; cisplatin combination, at 5 µM",33.9%
same,inhibition,"[12]; measured here: BGB IC40 combination 0.05 uM, at 0.05 µM",-2.99%
same,inhibition,"[12]; single agent, at 5 µM",52.7%
same,inhibition,[13]; at 0.5 µM,30.1% (inactive)
same,inhibition,"[13]; cisplatin combo, at 5 µM",67.1%
same,inhibition,"[13]; measured here: BGB IC40 combination, at 0.05 µM",-24.6%
same,inhibition,[13]; [18],61.9%
same,inhibition,"[13]; single agent, at 5 µM",62.2%
same,inhibition,[14]; at 0.5 µM,93.7% (active)
same,inhibition,[14]; [16],98.1%
same,inhibition,[14]; [17],91.2%
same,inhibition,"[14]; single agent, at 0.05 µM",16.8%
same,inhibition,"[14]; single agent, at 5 µM",99.8%
O=Nc1c(-c2c(O)[nH]c3cc(Br)ccc23)[nH]c2ccccc12,inhibition,[1],2% (inactive)
same,fluorescence ratio (interference),[2],0.9 (inactive)
same,outcome,[3],active
Nc1ncnc2nc(-c3ccc(N4CCOCC4)nc3)cc(-c3cccc(Br)c3)c12,inhibition,[1],-6% (inactive)
same,fluorescence ratio (interference),[2],0.9 (inactive)
Oc1cc(O)cc(/C=C/c2ccc(O)c(O)c2)c1,inhibition,[1],-6% (inactive)
same,fluorescence ratio (interference),[2],0.9 (inactive)
same,outcome,[3],inactive
O=C1c2ccccc2-c2n[nH]c3cccc1c23,inhibition,[1],1% (inactive)
same,fluorescence ratio (interference),[2],1 (inactive)
same,outcome,[3],inactive
C=CCc1cccc(/C=N/NC(=O)CN2CCN(Cc3ccccc3)CC2)c1O,outcome,[3],inactive
CCOC(=O)C(C)Oc1cccc2c(=O)n(CC(=O)Nc3ccc4c(c3)OCCO4)ccc12 (stereo not drawn),inhibition,[1],-3% (inactive)
same,fluorescence ratio (interference),[2],1 (inactive)
